We go through 37 compounds from PubChem BioAssay (NCI).

This is part of a sample that, as a whole, favours compounds with a hit. Of some 83,000 tested, about 20% had one in any assay.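 Growth was measured after 48 h exposure to one concentration of compound in 96-well plates. Values under 10 count as active.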 Calls of active or inactive are those of the source.

The assay deals with M14 melanoma. In words: NCI-60 one-dose screen, 48 h (100 = growth as untreated, 0 = no growth, -100 = all killed). To be noted: 10 µM unless noted.
Take `C=CC1=C[C@@H]2[C@@H]3O[C@]4(CC[C@H](O4)[C@@H](C)C[C@@H](O)C3=O)C[C@H](O)C3=NCC[C@@]32CC1`: the growth is -79% (active).
For `Cc1cc(-c2nc3cc(F)ccc3[se]2)cc(F)c1N`, the growth was 90.3% (inactive).
As to `CN1CC(=O)N(O)C1(C)c1cccnc1` (configuration not stated), the growth was 105% (inactive).
With `O=C(Nc1ccncc1F)c1cn(CC2CC2)c2ccccc12`, the growth was 108% (inactive).
Under `COc1cccc2c1c(C(=O)C(=O)Nc1cc(C)no1)cn2Cc1ccc(F)cc1` stands 45.7% (inactive); under `CC(C)OC(=O)[C@H](C)NP(=O)(Oc1ccccc1)C1CCCN(O)C1=O` (some centres not stated), 66.5% (inactive); under `CC[C@@H]1[C@@H](C)O[C@@](O)([C@@H](C)[C@H](O)[C@H](C)[C@H]2OC(=O)/C=C/C=C/[C@H](C)[C@@H]([C@@H](C)[C@@H](O)[C@H](C)[C@@]3(O)C[C@@H](O[C@H]4C[C@@H](O)[C@H](O)C(C)O4)[C@H](CC)[C@@H](C)O3)OC(=O)/C=C/C=C/[C@@H]2C)C[C@H]1O[C@@H]1C[C@@H](O)[C@H](O)C(C)O1` (some centres not stated), -83.9% (active).
Turning to `CCOc1ccc(/C=C/[N+](=O)[O-])cc1`, the growth was 54.5% (inactive).
For the compound `O=C1C2C(C(=O)[N]1[Hg][c]1ccccc1)C1(Cl)C(Cl)=C(Cl)C2(Cl)C1(Cl)Cl` (configuration not stated), the growth is -82.3% (active).
For the compound `COC(=O)[C@@H](C)C[C@H](Cc1ccc2ccccc2c1)NC(=O)c1csc([C@@H](C[C@H](C(C)C)N(C)C(=O)[C@@H](NC(=O)[C@H]2CCCCN2C)C(C)C)OC(C)=O)n1`, the growth is 24.6% (inactive).
In the case of `Cc1cc(N(CCCl)CCCl)ccc1C=Nc1ccccc1-c1ccccc1` it was 75.8% (inactive); in that of `CCn1cnc2c(Nc3cccc(Cl)c3)nc(N[C@@H]3CCCC[C@@H]3N)nc21`, -45.8% (active); in that of `CC12CCC3C(CCC4=CC(=O)CCC43CF)C1CCC2=O` (configuration not stated), 103% (inactive).
In the case of `C=CC12CCN(CC1)C(C(O)c1ccnc3ccc(OC)cc13)C2` (configuration not stated) it was 72.3% (inactive); in that of `COc1cc([C@@H]2c3cc4c(cc3[C@H](OC(C)=O)[C@H]3COC(=O)[C@H]23)OCO4)cc(OC)c1OC`, 6.87% (active).
For `CC(=O)[O][Hg][O]C(C)=O`, the growth was 88.3% (inactive).
Regarding `O=C(CCCCCCC(=O)Nc1ccc(N(CCCl)CCCl)cc1)NO`, the growth is 42.5% (inactive).
For `CC[C@H](C)[C@H](NC(=O)[C@H]1CCCCN1C)C(=O)N(C)[C@H](C[C@@H](OC(C)=O)c1nc(C(=O)NC23CC(C(=O)OC)(C2)C3)cs1)C(C)C`, the growth was 4.22% (active).
Regarding `COc1ccc(/C(C)=C(\c2ccc(OCCN3CCOCC3)cc2)c2ccc(OC(=O)Cc3ccccc3)cc2)cc1`, the growth is 104% (inactive).
Regarding `NC(=O)C(Br)c1ccccc1` (configuration not stated), the growth was 73.3% (inactive).
In the case of `O=C([O][Hg][CH2]C1OCCOC1[CH2][Hg][O]C(=O)c1ccccc1)c1ccccc1` (configuration not stated) it was 73.3% (inactive); in that of `CN(C)CCCOc1ccc2c(c1)c(C(=O)C(=O)NCCO)cn2Cc1ccccc1`, 101% (inactive).
Take `C1CCC([PH+](C2CCCCC2)C2CCCCC2[PH+](C2CCCCC2)C2CCCCC2)CC1.O=C(C1[CH-]CCCC1)C1CCCC[N-]1.[Au]` (configuration not stated): the growth is -52.2% (active).
On to `C[Se]C(=O)c1ccccc1OC(C)=O`, for which the growth was 20.8% (inactive).
On to `CC(C)COC(C[N+](=O)[O-])C(Cl)(Cl)Cl` (configuration not stated), for which the growth was 105% (inactive).
As to `Oc1c(O)c(Cl)c(Cl)c(Cl)c1Cl`, the growth was 39.6% (inactive).
In the case of `NC(N)=N/N=C\c1c[nH]c2ccc(Br)cc12` it was 94.1% (inactive); in that of `Brc1ccc2c(c1)c(-c1nc(-c3c[nH]c4ncccc34)cs1)cn2CCN1CCCCC1`, 15.8% (inactive); in that of `COc1ccc2c(c1)c(C1(O)CC(CSC#N)OC1=O)cn2C(=O)c1ccc(Cl)cc1` (configuration not stated), 96.4% (inactive).
Regarding `COC(=O)[C@@H](C)C[C@H](Cc1ccccc1)NC(=O)c1nc([C@@H](C[C@H](C(C)C)N(C)C(=O)[C@@H](NC(=O)[C@H]2CCCCN2C)C(C)C)OC(C)=O)sc1C`, the growth is -43.4% (active).
Regarding `COc1ccc(-n2c(C)nc3cc(OC)c(OC)cc3c2=O)cc1OC`, the growth is 106% (inactive).
In the case of `CC[S][Hg][Cl]`, the growth is 106% (inactive).
For `COc1ccc(C2=CC(c3ccc(OC)c(OC)c3)c3c(c4ccccc4oc3=O)O2)cc1OC` (configuration not stated), the growth is 12.9% (inactive).
As for `COc1ccc(/C=C\c2cc(OC)c(OC)c(OC)c2)cc1OCC(=O)Nc1nc2ccc(OC(F)(F)F)cc2s1`, the growth was 11.5% (inactive).
Under `CCCCCCCCCCCCCCCCCC1OC[C@H](COC(=O)O[C@@H](C(=O)O[C@H]2C[C@@]3(O)[C@@H](OC(=O)c4ccccc4)[C@@H]4[C@]5(OC(C)=O)CO[C@@H]5C[C@H](O)[C@@]4(C)C(=O)[C@H](OC(C)=O)C(=C2C)C3(C)C)[C@@H](NC(=O)c2ccccc2)c2ccccc2)O1` (some centres not stated) stands 29.6% (inactive).
Consider `O=C(Nc1ccc(O)cc1)C(Cl)(Cl)Cl`, for which the growth is 91.2% (inactive).
As to `CCOC(=O)[C@@H](C)C[C@H](Cc1ccccc1)NC(=O)c1nc([C@@H](C[C@H](C(C)C)N(C)C(=O)[C@@H](NC(=O)[C@H]2CCCCN2C)C(C)C)OC(C)=O)sc1CCOCc1ccccc1`, the growth is -57.1% (active).
